Compounds without any hit were thinned out: in the full panel of roughly 83,000, 20% have a hit.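 Treatment: one concentration, 48 hours, 96-well format. Scoring: percent growth, with anything below 10 considered active.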 Values without a mark were called inactive. The source made the active and inactive calls.
Tested on: HL-60(TB) leukemia
Experiment: NCI-60 one-dose screen, 48 h (100 = growth as untreated, 0 = no growth, -100 = all killed)
Details: 10 µM unless noted

Row | SMILES | growth
1 | O=C(O)c1ccc2c3ccc(C(=O)O)c4c(C(=O)O)ccc(c5ccc(C(=O)O)c1c25)c43 | 111%
2 | COc1cc(Cl)cc(-c2nn(-c3cccc(NC(=O)Nc4cccc(C(F)(F)F)c4)c3)cc2-c2ccncc2)c1 | -7.89% (active)
3 | O=C(Nc1cccc(-n2cc(-c3ccncc3)c(-c3ccc(O)c(Cl)c3)n2)c1)c1cc(C(F)(F)F)cc(C(F)(F)F)c1 | 58.9%
4 | CCN(CC)CCOc1ccc2c(-c3ccccc3)c(-c3ccc(OC)cc3)c(=O)oc2c1 | 48.8%

Source: PubChem BioAssay (NCI)
